The nature of test [1]: Cell Viability - SK-N-SH (AID 435; calls by dose curve;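 further: potency means the concentration at half of the fitted maximal effect; compound exposure lasted 40 h at 37 °C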). Particulars: SK-N-SH neuroblastoma cell viability qHTS. An outline of the steps:
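SK-N-SH neuroblastoma cells (1500/well) treated 40 h at 37 °C in complete medium; viability read as cellular ATP by CellTiter-Glo luminescence. Normalized to DMSO and 100 uM tamoxifen; AC50 from Hill fits of qHTS concentration-response.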

Test [2] in a line: Cell Viability - N2a (AID 540).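 Further: plate controls were DMSO alone for no effect and tamoxifen control for full effect; nearly all actives have a fitted effect of over 45% in size.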 Particulars: N2a mouse neuroblastoma cell viability; activity change, negative = cytotoxicity: at 92.2 µM (top of the series). The procedure, abridged: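 N2a mouse neuroblastoma, 1500 cells/well, 5 hr settle; compound 40 hr, 37 °C; CellTiter-Glo 20 min RT; luminescence; Hill-fit AC50.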
The nature of test [3]: Cell Viability - Renal Proximal Tubule (AID 545). Further: nearly all actives have a fitted effect of over 40% in size. Particulars: renal proximal tubule cells viability; series mostly up to 91.7 µM. The procedure, abridged:
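Rat renal proximal tubule primary cells, 1000/well, exposed to compounds for 40 hr at 37 °C in complete medium; cellular ATP read by CellTiter-Glo luminescence. AC50 from concentration-response fitted with standard Hill equation.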

Test [4] is described as follows: Cellular Toxicity (caspase-3) Jurkat (AID 655).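 Further: cells exposed to compound for 16 h at 37 °C before reading.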 As to conditions: Jurkat caspase-3 activation, luminescence; caspase-3 activation: at 92.2 µM (top of the series), DMSO = 0%, tamoxifen = 100%. The procedure, abridged:
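Jurkat cells (5000/well) in complete medium exposed 16 h at 37 C; caspase-3/7 activity read by Caspase-Glo luminescence after 20 min at room temperature. Normalized to DMSO and 100 uM tamoxifen; AC50 from Hill fits.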

A short description of test [5]: Cellular Toxicity (caspase-3) MRC-5 (AID 659). As to conditions: MRC-5 cells, luminescence, normalized: DMSO 0%, 10 µM staurosporine 100%; series mostly up to 91.7 µM. An outline of the steps: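 Luminescent Caspase-Glo 3/7 read-out (1 h, room temperature) after a 16 h, 37 °C compound exposure of MRC-5 lung fibroblasts at 1500 cells/well. Concentration-response AC50 from Hill equation; 0% DMSO, 100% 10 uM staurosporine.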

Test [6] has as its target Cytochrome P450 3A4 (Homo sapiens) (UniProt P08684). The test is described as follows: qHTS Assay for Inhibitors and Substrates of Cytochrome P450 3A4 (AID 884). Further: on the % scale 0 is the no-effect control and ±100 the full control effect; nearly all actives have a fitted effect of over 50% in size. As to conditions: recombinant CYP3A4, Luciferin-PPXE luminescence; series mostly up to 57.1 µM. An outline of the steps:
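Luminescent readout of luciferin produced by CYP3A4 (20 nM) dealkylation of Luciferin-PPXE, 25 uM (its KM). NADPH-driven reaction ran 60 min at RT after 10 min compound preincubation; data scaled to 57 uM ketoconazole as 100% inhibition.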

Test [7] is described as follows: Cell Viability - LYMP2-001 (AID 921).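 Further: 0% = DMSO only and full inhibition = tetraoctylammonium bromide control wells; nearly all actives have a fitted effect of over 70% in size.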 As to conditions: LYMP2-001 lymphoblastoid cell viability; series mostly up to 92.2 µM. An outline of the steps:
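Human lymphoblastoid LYMP2-001 cells, 2500 per well, in complete medium, treated 24 h at 37 C. Viability from cellular ATP by CellTiter-Glo luminescence; AC50 from Hill-equation fits of qHTS concentration-response.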

Test [8] can be described thus: MultiTox-Fluor Cytotoxicity Assay - LYMP1-002 - Dead Cells (AID 960).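 Further: 0% = DMSO and 100% = tetraoctylammonium bromide; nearly all actives have a fitted effect of over 60% in size.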 As to conditions: LYMP1-002 lymphoblastoid cells, dead-cell protease fluorescence; series mostly up to 46.1 µM. The procedure, abridged: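 Readout: fluorescence at 485/520 from cell-impermeant bis-AAF-R110 cleaved by proteases leaking from damaged cells. LYMP1-002 lymphoblastoid line, 16 hr compound treatment at 37 C, concentration-response in qHTS format; Hill-equation AC50 values.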

A short description of test [9]: Cell Viability - LYMP2-005 (AID 967).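 Further: plate controls were DMSO only for no effect and 92 µM tetraoctylammonium bromide control for full effect.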 As to conditions: LYMP2-005 lymphoblastoid cell viability; series mostly up to 92.2 µM. The procedure, abridged:
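Human lymphoblastoid LYMP2-005 cells, 2,500 per well in complete medium, rested 5 h at 37C then compound-treated 24 h at 37C. Intracellular ATP read by CellTiter-Glo luminescence after 30 min at room temperature; AC50 from Hill-equation fits of concentration-response data.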

A short description of test [10]: Cell Viability - LYMP2-015 (AID 971).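 Further: 0% = DMSO only and full effect = 92 µM tetraoctylammonium bromide; nearly all actives have a fitted effect of over 55% in size.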 As to conditions: LYMP2-015 lymphoblastoid cell viability; series mostly up to 92.2 µM. An outline of the steps: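 qHTS cytotoxicity: 2500 cells/well, 5 hr 37 C, compound 24 hr 37 C, CellTiter-Glo 30 min RT, luminescence. Loss of ATP = toxicity; AC50 via standard Hill fit.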
Test [11] in a line: Cell Viability - LYMP2-002 (AID 977).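 Further: compound exposure lasted 24 h at 37 °C; plate controls were DMSO only for no effect and 92 µM tetraoctylammonium bromide for full effect.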 As to conditions: LYMP2-002 lymphoblastoid cell viability, qHTS; series mostly up to 92.2 µM. An outline of the steps:
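Human lymphoblastoid cells (2500/well) in complete medium were preincubated 5 hr at 37 C, then exposed to compounds for 24 hr at 37 C. Intracellular ATP was read by CellTiter-Glo luminescence; AC50 came from Hill-equation concentration-response fits.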

A short description of test [12]: Cell Viability - LYMP2-010 (AID 981). Further: on the % scale 0 is the no-effect control and ±100 the full control effect; nearly all actives have a fitted effect of over 55% in size. As to conditions: LYMP2-010 lymphoblastoid cell viability, qHTS; series mostly up to 92.2 µM. An outline of the steps: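 qHTS cytotoxicity, 1536-well: 2500 cells/well, 5 hr settle, 24 hr compound at 37 C, CellTiter-Glo 30 min RT, luminescence read. Decrease in ATP = toxicity; AC50 via standard Hill equation. Positive control tetraoctylammonium bromide.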

Test [13] can be described thus: Cell Viability - LYMP2-020 (AID 986).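 Further: plate controls were DMSO only for no effect and tetraoctylammonium bromide at 92 µM for full effect; nearly all actives have a fitted effect of over 55% in size.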 As to conditions: series mostly up to 92.2 µM. An outline of the steps: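 qHTS, 2500 cells/well; 5 hr then 24 hr compound exposure, 37 C; CellTiter-Glo luminescence after 30 min RT; ATP decrease taken as cytotoxicity; AC50 via Hill equation; tetraoctylammonium bromide positive control.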
Test [14] is described as follows: Cell Viability - LYMP2-022 (AID 987).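 Further: 0% = DMSO alone and full effect = tetraoctylammonium bromide at 92 µM; nearly all actives have a fitted effect of over 55% in size.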 Particulars: LYMP2-022 lymphoblastoid cell viability; series mostly up to 92.2 µM. The procedure, abridged:
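Luminescent ATP read-out (CellTiter-Glo, 30 min, RT) after 24 hr, 37 C compound exposure of 2500 human lymphoblastoid cells/well in complete medium. Cytotoxicity taken as concentration-dependent ATP loss; AC50 from standard Hill equation.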

Test [15] can be described thus: qHTS assay for small molecule agonists of retinoid X receptor alpha signaling (AID 588544). Particulars: HEK293T RXRa-UAS-bla, beta-lactamase reporter, 18 h; 530 nm emission.
Test [16] in a line: qHTS assay for small molecule antagonists of retinoid X receptor alpha signaling (AID 588546; active means well fitted inhibition curve with a large enough effect in the signal ratio, with a control signal flat, not every such curve was filed as active; the % refers to the signal ratio;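 further: cells stimulated with 9-cis-retinoic acid as agonist; on the % scale 0 is the no-effect control and ±100 the full control effect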). As to conditions: HEK293T RXRa-UAS-bla, beta-lactamase ratio, antagonist mode; measured here: W530 green channel, cytotoxicity proxy. The procedure, abridged:
(§1)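 Beta-lactamase reporter inhibition, read as CCF4 fluorescence ratio (ex 405, em 460/530 nm) after 2 h at RT. HEK293T UAS-bla cells, 2500/well, were stimulated with 9-cis-RA at 500 or 100 nM final alongside test compound for 18 h at 37 C.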

Test [17] has as its target Retinoic acid receptor RXR-alpha (Homo sapiens) (UniProt P19793). The description is as above. Particulars: HEK293T RXRa-UAS-bla, beta-lactamase ratio, antagonist mode. The procedure, abridged:
as §1

Test [18] addresses Tumor necrosis factor (Homo sapiens) (UniProt P01375). As to the kind of experiment: qHTS assay to identify small molecules that stimulate Tumor Necrosis Factor-alpha (TNF-alpha) secretion (AID 651757; active means well fitted curve in the direction sought with a large enough effect in the signal ratio; the % refers to the signal ratio; further: 0% is about no effect). Particulars: Human cells, HTRF 665/615 ratio; series mostly up to 92.2 µM. An outline of the steps:
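THP-1 cells, 3000/well; compound 17 hrs, 37 C; add cryptate/XL665 anti-TNF-alpha antibody pair; 3 hr RT; TR-FRET (HTRF) read of secreted TNF-alpha. Quantitative HTS format.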

The target in test [19] is Thyroid hormone receptor beta (Homo sapiens) (UniProt P10828). The test is described as follows: qHTS assay for small molecule agonists of thyroid hormone receptor beta signaling (AID 588545; calls by dose curve;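 further: 0% = DMSO only and 100% = 10 nM T3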). Particulars: TR-UAS-bla GripTite HEK 293, beta-lactamase ratio, agonist mode, 18 h; series mostly up to 76.7 µM. The procedure, abridged:
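TR-UAS-bla-GripTite HEK 293 cells in medium with 2% charcoal/dextran FBS, 0.1 mM NEAA and 1 mM sodium pyruvate were treated with titrated compounds for 18 hrs at 37 C. Beta-lactamase reporter was read with CCF4 dye (ex 405, em 460/530 nm); EC50 from Hill fits.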

Test [20] has the same target. As to the kind of experiment: qHTS assay for small molecule antagonists of thyroid hormone receptor beta signaling (AID 588547; active means well fitted inhibition curve with a large enough effect in the signal ratio, with a control signal flat, not every such curve was filed as active; the % refers to the signal ratio;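 further: cells stimulated with 0.4 nM T3 agonist during compound exposure; on the % scale 0 is the no-effect control and ±100 the full control effect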). As to conditions: TR-UAS-bla HEK293, beta-lactamase ratio, antagonist mode, 18 h. An outline of the steps: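 Inhibition of T3-driven (0.4nM final) beta-lactamase reporter activity was measured over 0.59 nM to 92 uM compound after 18 h at 37 C. The cells were GripTite HEK293 TR-UAS-bla in charcoal/dextran-stripped serum, with CCF4 ratio read-out and IC50 from Hill fits.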

The source of these data is PubChem BioAssay (NCATS).

The structures appear in SMILES notation. Results filed as inconclusive are left out. Active and inactive are the calls of the source. Unless noted, the call rests on the fitted dose curve; in most records, active means well fitted curve in the direction sought with a large enough effect; inconclusive means small, poorly fitted or top-dose-only effect, or another doubt; inactive means no such curve, though single readings can be large; an effect the other way counts as inactive or inconclusive. Bounds are passed on as bounds.

Sequence of Retinoic acid receptor RXR-alpha (Homo sapiens) (P19793 whole entry, looked up): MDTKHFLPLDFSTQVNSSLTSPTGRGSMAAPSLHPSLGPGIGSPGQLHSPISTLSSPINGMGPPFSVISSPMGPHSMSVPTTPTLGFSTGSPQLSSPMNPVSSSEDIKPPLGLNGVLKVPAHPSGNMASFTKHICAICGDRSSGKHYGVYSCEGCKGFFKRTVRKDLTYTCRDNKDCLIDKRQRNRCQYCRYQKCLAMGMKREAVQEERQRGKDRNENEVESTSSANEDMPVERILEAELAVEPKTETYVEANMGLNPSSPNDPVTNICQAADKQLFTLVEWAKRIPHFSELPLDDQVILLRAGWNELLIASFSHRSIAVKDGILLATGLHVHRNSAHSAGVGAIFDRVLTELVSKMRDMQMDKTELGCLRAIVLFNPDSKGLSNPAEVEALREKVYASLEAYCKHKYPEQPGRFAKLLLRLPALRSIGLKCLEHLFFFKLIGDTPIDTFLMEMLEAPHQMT
Sequence of Thyroid hormone receptor beta (Homo sapiens) (P10828 whole entry, looked up): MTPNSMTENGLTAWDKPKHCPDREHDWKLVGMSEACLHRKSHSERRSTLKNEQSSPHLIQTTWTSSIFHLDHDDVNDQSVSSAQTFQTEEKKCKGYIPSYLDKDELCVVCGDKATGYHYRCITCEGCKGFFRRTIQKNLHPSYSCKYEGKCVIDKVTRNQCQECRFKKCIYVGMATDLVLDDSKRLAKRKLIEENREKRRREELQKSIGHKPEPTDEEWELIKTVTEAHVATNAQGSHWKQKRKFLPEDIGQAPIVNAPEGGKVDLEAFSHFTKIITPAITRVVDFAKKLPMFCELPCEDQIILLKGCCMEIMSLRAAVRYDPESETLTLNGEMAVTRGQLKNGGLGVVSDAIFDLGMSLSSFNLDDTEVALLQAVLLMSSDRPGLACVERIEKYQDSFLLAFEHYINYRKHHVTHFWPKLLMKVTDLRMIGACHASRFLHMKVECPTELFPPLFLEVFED
Sequence of Tumor necrosis factor (Homo sapiens) (P01375 whole entry, looked up): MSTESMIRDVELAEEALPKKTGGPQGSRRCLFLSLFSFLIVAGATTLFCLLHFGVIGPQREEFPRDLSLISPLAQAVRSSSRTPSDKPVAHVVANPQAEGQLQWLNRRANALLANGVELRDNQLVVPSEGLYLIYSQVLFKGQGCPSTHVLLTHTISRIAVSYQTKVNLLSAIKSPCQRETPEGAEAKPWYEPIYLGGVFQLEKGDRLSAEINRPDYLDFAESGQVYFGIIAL
Sequence of Cytochrome P450 3A4 (Homo sapiens) (P08684 whole entry, looked up): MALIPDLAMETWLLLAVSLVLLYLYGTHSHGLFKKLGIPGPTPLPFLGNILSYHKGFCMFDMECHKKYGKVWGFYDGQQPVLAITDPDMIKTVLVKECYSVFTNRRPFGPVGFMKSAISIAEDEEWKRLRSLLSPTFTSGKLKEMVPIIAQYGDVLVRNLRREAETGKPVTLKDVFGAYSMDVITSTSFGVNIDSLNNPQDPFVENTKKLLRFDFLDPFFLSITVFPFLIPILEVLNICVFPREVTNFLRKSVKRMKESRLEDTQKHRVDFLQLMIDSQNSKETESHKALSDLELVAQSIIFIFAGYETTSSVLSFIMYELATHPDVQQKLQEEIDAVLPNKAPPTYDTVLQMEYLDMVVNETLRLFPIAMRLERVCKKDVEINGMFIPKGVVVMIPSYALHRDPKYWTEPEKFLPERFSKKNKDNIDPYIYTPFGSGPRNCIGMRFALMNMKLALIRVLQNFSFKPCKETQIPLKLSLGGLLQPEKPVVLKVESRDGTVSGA

Regarding `c1ccc2c(c1)CCNC2`, in [1], the Potency is > 92 µM (inactive). In addition, the Potency result in test [2], in [6], in [7], in [8], in test [9] and in [10] was “inactive” in each case. Moreover, the Potency entry in test [11], in test [12], in [13] and in test [14] was “inactive” each time. In addition, the outcome in [3], in test [5] and in test [18] was inactive. Besides, the caspase-3 activation in test [4] was 0.933% (inactive). Besides, the figures for the max response in test [15], in test [16] and in test [17] were -9.85%, -4.26% and 19.2% (inactive), respectively.
As for `Nc1ccc(Cl)c(Cl)c1`, the Potency in [1] was > 92 µM (inactive). The Potency entry in test [2], in test [7], in [8], in test [9], in test [10] and in [11] was “inactive” each time. The Potency entry in test [12], in test [13], in test [14] and in test [19] was “inactive” each time. Besides, the outcome in test [3], in [5] and in test [18] was inactive. The caspase-3 activation in test [4] was 0.952% (inactive). Also, the max response is 3.91% in [15], 2.84% in [16] and -9.29% (inactive) in test [17]. Besides, the activity change % (negative = inhibition) in test [20] is 2.33% (inactive).
As to `c1ccc(N=NNc2ccccc2)cc1`, in test [1], the Potency is > 92 µM (inactive). Besides, the Potency entry in [2], in test [6], in [7], in [8], in [9] and in test [10] was “inactive” each time. Further, the Potency entry in [11], in [12], in test [13], in test [14] and in test [19] was “inactive” each time. The call in [3] and in test [18] was inactive. The caspase-3 activation in test [4] is 6.34% (inactive). The values for the max response in test [15], in test [16] and in test [17] were 7.75%, -2.24% and -17.2% (inactive), respectively. For the same compound, the activity change % (negative = inhibition) in test [20] is 0.0148% (inactive).
